We go through 8 molecules from PubChem BioAssay (NCI).

What all share (test): NCI-60 one-dose screen, 48 h (100 = growth as untreated, 0 = no growth, -100 = all killed)
Common to all, as to details: 10 µM unless noted

For test [1], the system named is HCT-15 colon.
The subject of test [2] is HT29 colon.
Test [3] concerns SNB-75 CNS.
Test [4] relates to SNB-19 CNS.
Test [5] relates to U251 CNS.
In test [6] the test system is PC-3 prostate.
Test [7] concerns SK-MEL-5 melanoma.
The test system of test [8] is UACC-62 melanoma.
Test [9] has as its system LOX IMVI melanoma.
The subject of test [10] is SK-MEL-28 melanoma.
The subject of test [11] is SK-MEL-2 melanoma.
Test [12] concerns EKVX NSCLC.
In test [13] the test system is SN12C renal.
For test [14], the system named is UO-31 renal.
Test [15] deals with TK-10 renal.
The test system of test [16] is ACHN renal.
For test [17], the system named is CAKI-1 renal.
Test [18] relates to CCRF-CEM leukemia.
Test [19] has as its system MOLT-4 leukemia.

This is part of a sample that, as a whole, favours compounds with a hit. Of some 83,000 tested, about 20% had one in any assay.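 For each line, cells grew in 96-well plates with the test compound present at a single concentration for 48 hours.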 Values without a mark were called inactive. The source made the active and inactive calls. The calls were made as follows: active = growth percent below 10; inactive = the rest.

As for `COc1cc(-c2csc(NC(=O)c3cc(F)cc(C(F)(F)F)c3)n2)cc(OC)c1OC`, the growth is 34.3% in [1]; 6.41% (active) in [2]; 19.3% in [3]; 40.2% in test [4]; 31.3% in test [5]; 36% in test [6]. The growth in test [7] was 53.2%; in test [8] it was 43.6%; in [9] it was 27%; in test [10] it was 50.3%; in test [11], 14.9%; in test [12], 50%. Also, the growth in [13] was 35%; in test [14], 45.3%; in [15] it was 65.1%; in test [16], 49.1%; in test [17] it was 42.7%; in [18] it was 17%. The growth in [19] is 25.8%.
On to `CCOC(=O)/C(C#N)=C1/NNC(=Nc2cccnc2)S1`, for which the growth in [1] is 101%; in test [2], 98.3%; in [3], 92%; in test [4], 95.9%; in test [5], 94.1%; in test [6], 88.6%. The growth was 98.6% in test [7]; 95.5% in [8]; 95.7% in [9]; 105% in test [10]; 107% in [11]; 98.7% in test [12]. For the same molecule, the growth in test [13] was 98.6%; in test [14] it was 92.1%; in [15], 102%; in [16] it was 100%; in test [17] it was 97.1%; in [18], 106%. Moreover, the growth in [19] is 106%.
Consider `CC(C)(C)c1ccc(NS(=O)(=O)c2ccc3nc(NC(=O)c4cnccn4)[nH]c3c2)cc1`, for which the growth is 28.6% in [1]; 11% in test [2]; -30.3% (active) in test [3]; 40% in test [4]; 35.3% in [5]; 28.3% in test [6]. The growth in test [7] is 13.4%; in test [8], 40.4%; in [9] it was 40.4%; in test [10], 45.8%; in test [11] it was 45.3%; in test [12] it was 58.6%. In addition, the growth in test [13] is 44.3%; in [14] it was 36.1%; in test [15], 57.4%; in test [16] it was 39.6%; in test [17] it was 21.7%; in [18], 7.84% (active). Also, the growth in [19] is 27.7%.
On to `COC(=O)C(OC(C)=O)C(OC(C)=O)c1ccc(OC)c(OC)c1` (configuration not stated), for which the growth is 97.8% in [1]; 97.2% in [2]; 96.4% in test [3]; 103% in [4]; 97.5% in test [5]; 81.5% in test [6]. Also, the growth in test [7] is 97.7%; in test [8] it was 100%; in test [9], 90%; in test [10] it was 102%; in test [11], 96.5%; in test [12], 107%. For the same molecule, the growth in test [13] was 101%; in test [14], 106%; in test [15] it was 115%; in [16], 104%; in test [17] it was 101%; in test [18], 94.9%. The growth in test [19] is 85.5%.
In the case of `CCc1c2c(nc3ccc(OCc4ccc(B(O)O)cc4)cc13)-c1cc3c(c(=O)n1C2)COC(=O)[C@]3(O)CC`, the growth in test [1] is 18%; in test [2], 3.65% (active); in [3], -7.42% (active); in [4], 8.1% (active); in [5] it was -12% (active); in test [6], 24.4%. The growth in test [7] is -67.5% (active); in test [8] it was -25.1% (active); in test [9], -47.8% (active); in test [10], 36%; in test [11], 7.66% (active); in test [12] it was 25.4%. Besides, the growth in test [13] is 6.55% (active); in [14], -15.8% (active); in test [15], 27.5%; in test [16], -12.6% (active); in test [17] it was -21% (active); in test [18] it was 4.37% (active). Besides, the growth in test [19] is -5.64% (active).
As to `CC(C)(C)CC(C)(C)n1nnnc1C(NC12CC3CC(CC(C3)C1)C2)c1ccccc1` (configuration not stated), the growth is 84.5% in test [1]; 79.9% in test [2]; 80.5% in test [3]; 90.5% in [4]; 89.4% in [5]; 77.6% in test [6]. Further, the growth in test [7] is 88.9%; in [8] it was 69.2%; in test [9] it was 87.6%; in test [10], 99.6%; in test [11], 95.8%; in test [12], 84.9%. The growth in [13] was 88.8%; in test [14] it was 81.6%; in [15], 94.9%; in test [16], 95.8%; in test [17], 83.1%; in test [18] it was 83.5%. Besides, the growth in test [19] is 90%.
As for `COc1cc2c(c(O)c1Br)C(=O)c1c(O)cc(C[C@H](C)O)cc1[C@H]2[C@H]1c2cc(C[C@H](C)O)cc(O)c2C(=O)c2c1cc(OC)c(Br)c2O`, the growth in test [1] is 8.27% (active); in [2], 11%; in [3], -6.83% (active); in [4] it was 18.1%; in test [5], 10.3%; in [6], 16.2%. Besides, the growth in [7] is -74.1% (active); in test [8], 4.54% (active); in [9] it was 4.77% (active); in test [10] it was 31.8%; in test [11], -38.2% (active); in [12], 9.77% (active). In addition, the growth in test [13] is 9.01% (active); in test [14], -29% (active); in [15], 37%; in [16], -46.1% (active); in test [17], 4.31% (active); in test [18], 10.1%. Moreover, in test [19], the growth was -0.594% (active).
With `CCN1CCN(CCNc2nccc(-c3c(-c4cccc(OC)c4)nc4occn34)n2)S1(=O)=O`, the growth in [1] is 102%; in test [2], 50.3%; in [3], 112%; in [4], 113%; in test [5] it was 113%; in test [6], 96.9%. Besides, the growth in test [7] is 60.5%; in test [8], 27.5%; in test [9], 76.6%; in test [10], 47.3%; in [11], 93.6%; in test [12], 90.9%. Besides, the growth in test [13] is 95.6%; in [14] it was 91.9%; in test [15] it was 128%; in [16], 84.9%; in test [17], 78.1%; in test [18], 117%. Also, in [19], the growth is 89%.
